Sampled rows, rich in hits. Any-hit rate of the full collection: about 2.1%.
APP 5UTR inh: APP translation inhibition. SH-SY5Y APP 5'UTR-luciferase reporter, luminescence. inhibition, % at 2 µM. AID 1285. 190,000 tested, 0.82% active;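 active = inhibition above a set limit, derived from the sample mean plus 3 SD, cut at about 45% in these data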
BaF3 parental: reduces parental Ba/F3 cell viability, JAK2V617F counter-screen. inhibition, % at 5.6 µM. CellTiter-Glo ATP luminescence. 220,000 tested, 1.1% active;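 active = inhibition above a per-campaign cutoff, the mean inhibition of all tested compounds plus 3 SD, cut at about 27% in these data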
Ba/F3 V617F tox: reduce viability of Ba/F3 cells dependent on JAK2V617F; inhibition, % at 5.6 µM; Ba/F3 EpoR-JAK2V617F viability, ATP luminescence; 220,000 tested, 1.1% active;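 active = inhibition above the campaign mean plus 3 SD over all tested compounds, cut at about 24% in these data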;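 note: cytokine-independent growth of Ba/F3 cells driven by EpoR plus mutant JAK2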
aSyn 5UTR inh: MLPCN primary screen, SNCA 5' untranslated region; alpha-synuclein 5'UTR reporter, inhibitor activity; inhibition, % (tested at 7.5 µM); 300,000 tested, 0.82% active; in the data active = inhibition above about 60%;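 note: H4 neuroglioblastoma cells stably carrying SNCA 5'UTR luciferase fusion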
IEC-6 tox: counter-screen for KLF5 inhibitors: cytotoxicity in IEC-6 cells | IEC-6 cytotoxicity, luminescence viability | inhibition, % at 5 µM | 290,000 tested, 0.78% active | AID 1825
KLF5 inhibitor: kruppel-like factor 5 inhibition | inhibition, % at 5 µM | 290,000 tested, 0.23% active | DLD-1 KLF5 promoter-luciferase reporter, luminescence;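 active = inhibition above a per-plate limit of that plate's mean compound inhibition plus 3 SD, cut at about 60% in these data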;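 note: higher means less KLF5 promoter-driven luciferase light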
IEC-6 cytotox cf: confirmation of cytotoxic compounds in rat IEC-6 intestinal epithelial cells; shares compounds with IEC-6 tox; IEC-6 rat intestinal epithelial viability, luminescence; inhibition, % at 5 µM; 1,900 tested, 63% active
Hits are given with their value; ! = a repeat was not active. Cut-off read from the data, not from the text of the source, unless noted: active = inhibition above about 22%; inactive = the rest.

O=C(c1ccc(CS(=O)c2ccccc2Cl)o1)N1CCN(c2ccccn2)CC1 (stereo unspecified) was read as aSyn 5UTR inh inactive, IEC-6 tox 56, KLF5 inhibitor inactive and IEC-6 cytotox cf 45.
Screening Cc1sc2nc(-c3ccccn3)[nH]c(=O)c2c1-c1ccccc1 returned APP 5UTR inh inactive, BaF3 parental inactive, Ba/F3 V617F tox inactive, IEC-6 tox 28, KLF5 inhibitor inactive and IEC-6 cytotox cf 33.
Screening O=C(Nc1cc(Cl)ccc1-n1cncn1)c1cc(S(=O)(=O)N2CCOCC2)ccc1F returned aSyn 5UTR inh inactive, IEC-6 tox 26, KLF5 inhibitor inactive and IEC-6 cytotox cf inactive.
CCc1nc(N)nc(N)c1-c1ccc(Cl)cc1 was read as APP 5UTR inh inactive, BaF3 parental 97, Ba/F3 V617F tox 97, aSyn 5UTR inh 85, IEC-6 tox 49, KLF5 inhibitor inactive and IEC-6 cytotox cf 36.
`CCN1C(=O)C2(C(C(=O)c3cc4ccccc4o3)=C(O)C(=O)N2CCCN(C)C)c2ccccc21` (stereo unspecified) gave BaF3 parental inactive, Ba/F3 V617F tox inactive, aSyn 5UTR inh inactive, IEC-6 tox inactive and KLF5 inhibitor inactive.
For CCN1CCN(c2ccc(NC(=O)c3ccc4c(c3)[nH]c(=O)n4Cc3ccc(F)cc3)cc2)CC1 the results were APP 5UTR inh inactive, BaF3 parental inactive, Ba/F3 V617F tox inactive, aSyn 5UTR inh inactive, IEC-6 tox inactive and KLF5 inhibitor inactive.
`Cc1oc(-c2cccc(Cl)c2)nc1CN1CCC(C(=O)NCCCN2CC(C)CC(C)C2)CC1` (stereo unspecified) gave aSyn 5UTR inh inactive, IEC-6 tox 22, KLF5 inhibitor inactive and IEC-6 cytotox cf 53.
For Cc1ccc(Nc2nc(N/N=C/c3c[nH]c4ccccc34)nc(N3CCOCC3)n2)cc1 the results were APP 5UTR inh inactive, BaF3 parental 61.7, Ba/F3 V617F tox 80.2, aSyn 5UTR inh inactive, IEC-6 tox 90.1, KLF5 inhibitor inactive and IEC-6 cytotox cf 93.9.
For Cc1ccc(C)c(NC(=S)N2CCC(NC(=O)C3CCCCC3)CC2)c1 the results were aSyn 5UTR inh inactive, IEC-6 tox inactive and KLF5 inhibitor inactive.
`O=c1c(Br)c(Br)cnn1-c1ccccc1` gave APP 5UTR inh 96, BaF3 parental 50, Ba/F3 V617F tox 101, IEC-6 tox 102, KLF5 inhibitor inactive and IEC-6 cytotox cf 46.
Screening COc1ccc(-c2n[nH]c3c2CN(C(=O)c2ccc(OC)c(OC)c2)CC3)cc1 returned aSyn 5UTR inh inactive, IEC-6 tox 40, KLF5 inhibitor inactive and IEC-6 cytotox cf inactive.
Screening CCN1CCN(C(c2cccs2)C(C)NC(=S)Nc2cccc(C)c2C)CC1 (stereo unspecified) returned BaF3 parental inactive, Ba/F3 V617F tox inactive, aSyn 5UTR inh inactive, IEC-6 tox inactive and KLF5 inhibitor inactive.
Cc1onc(-c2ccccc2Cl)c1C(=O)N1CCCCCC1 was read as aSyn 5UTR inh inactive, IEC-6 tox inactive and KLF5 inhibitor inactive.
For COc1ccc(CN(CCN)C2CC(C)N(C)CC2C)cc1 (stereo unspecified) the results were aSyn 5UTR inh inactive, IEC-6 tox inactive and KLF5 inhibitor inactive.
CCOc1ccccc1CNS(=O)(=O)c1ccc(-c2cnc(C3CC3)o2)cc1 was read as aSyn 5UTR inh 74, IEC-6 tox 75, KLF5 inhibitor inactive and IEC-6 cytotox cf 55.
Screening CCc1ccc(NC(=S)N(CCCN2CCN(C)CC2)Cc2cccs2)cc1 returned APP 5UTR inh inactive, BaF3 parental inactive, Ba/F3 V617F tox inactive, aSyn 5UTR inh inactive, IEC-6 tox inactive and KLF5 inhibitor inactive.
`CC(=O)c1sc2nsc(SCCN3CCOCC3)c2c1N` gave BaF3 parental inactive, Ba/F3 V617F tox inactive, aSyn 5UTR inh inactive, IEC-6 tox 24.1, KLF5 inhibitor inactive and IEC-6 cytotox cf inactive.
Cc1ccc(CNC(=O)[C@@H](NC(=O)C2CCN(C(=O)[C@@H](N)CC(C)C)CC2)C(C)C)cc1 was read as aSyn 5UTR inh inactive, IEC-6 tox inactive and KLF5 inhibitor inactive.
Screening O=C(CCN1C(=O)/C(=C/c2ccccc2Cl)SC1=S)NNC(=O)c1ccccc1O returned aSyn 5UTR inh inactive, IEC-6 tox inactive and KLF5 inhibitor inactive.
CCOc1ccc2[nH]c(C(=O)N/N=C/c3ccccc3OC)cc2c1 was read as aSyn 5UTR inh inactive, IEC-6 tox 47.7, KLF5 inhibitor inactive and IEC-6 cytotox cf inactive.
Screening O=C(NCc1ccco1)c1cc([N+](=O)[O-])ccc1N1CCCCC1 returned APP 5UTR inh inactive, BaF3 parental inactive, Ba/F3 V617F tox inactive, aSyn 5UTR inh inactive, IEC-6 tox inactive and KLF5 inhibitor inactive.
`Cc1ccc(C)c(C(=O)COC(=O)c2cc([N+](=O)[O-])ccc2N2CCOCC2)c1` gave aSyn 5UTR inh inactive.
Screening C/C(=N/NC(=O)c1ccccc1)c1ccc(NC(=O)C(F)(F)F)cc1 returned APP 5UTR inh inactive, BaF3 parental inactive, Ba/F3 V617F tox inactive, aSyn 5UTR inh inactive, IEC-6 tox inactive and KLF5 inhibitor inactive.
Screening CC(=O)NC1=NN(C(C)=O)C(C)(c2ccccc2)S1 (stereo unspecified) returned APP 5UTR inh 49.3, BaF3 parental 61.1, Ba/F3 V617F tox 67.0, aSyn 5UTR inh inactive, IEC-6 tox 64.0, KLF5 inhibitor inactive and IEC-6 cytotox cf 45.0.
For Cc1ccc2oc(C(=O)NCc3ccc4c(c3)OCO4)c(C)c2c1 the results were APP 5UTR inh inactive, BaF3 parental inactive, Ba/F3 V617F tox inactive, aSyn 5UTR inh inactive, IEC-6 tox 48.5, KLF5 inhibitor inactive and IEC-6 cytotox cf inactive.
COc1ccc(OC)c(Nc2nc(C)nc3c2oc2ccccc23)c1 was read as aSyn 5UTR inh inactive, IEC-6 tox 26.3, KLF5 inhibitor inactive and IEC-6 cytotox cf 23.3.
For CC(=O)c1c(C)[nH]c(C(=O)Nc2nc(-c3ccc(Cl)cc3)cs2)c1C the results were APP 5UTR inh inactive, BaF3 parental inactive, Ba/F3 V617F tox inactive, aSyn 5UTR inh inactive, IEC-6 tox inactive and KLF5 inhibitor inactive.
`COc1ccc(C(=O)Nc2sc3c(c2C#N)CCN(C(C)=O)C3)cc1` gave APP 5UTR inh inactive, BaF3 parental inactive, Ba/F3 V617F tox inactive, aSyn 5UTR inh inactive, IEC-6 tox inactive and KLF5 inhibitor inactive.
O=C1CC(=O)N(CCNc2ncc(C(F)(F)F)cc2Cl)C(=O)N1 was read as APP 5UTR inh inactive, BaF3 parental inactive, Ba/F3 V617F tox inactive, aSyn 5UTR inh inactive, IEC-6 tox inactive and KLF5 inhibitor inactive.
`COc1ccccc1Nc1c2c(nc3ccccc13)CCC2` gave aSyn 5UTR inh inactive, IEC-6 tox 48, KLF5 inhibitor inactive and IEC-6 cytotox cf 31.
`Cc1ccc(S(=O)(=O)NCc2ccc(N3CCN(C(=O)OC(C)(C)C)CC3)cc2)cc1` gave aSyn 5UTR inh inactive, IEC-6 tox inactive and KLF5 inhibitor inactive.
`COc1cccc(OCc2cc(C(=O)NC(C)c3cnn(C)c3C)no2)c1` (stereo unspecified) gave aSyn 5UTR inh inactive, IEC-6 tox inactive and KLF5 inhibitor inactive.
For CCOc1ccccc1NC(=O)Cn1nnc(C(=O)NCc2ccc3c(c2)OCO3)c1N the results were aSyn 5UTR inh inactive, IEC-6 tox 51, KLF5 inhibitor inactive and IEC-6 cytotox cf 28.

Screens deposited in PubChem BioAssay by several laboratories.
